Reference: PubChem BioAssay (NCATS)
Records with an inconclusive call do not appear. Active and inactive are the calls of the source. Calls come from the whole dose curve; as a rule, active = well fitted cell-killing curve with a large enough effect; inconclusive = small, poorly fitted or top-dose-only effect, or effect the other way; inactive = flat fitted curve, though single readings scatter.

What was measured:
Experiment in all cases: Primary qHTS to identify gynecologic anti-cancer compounds using libraries of approved drugs and bioactive compounds (AID 1345084); note: nearly all actives have a fitted effect of over 55% in size
[1] = test system: C33A; settings: Gynecologic cancer cell panel viability, ATPlite luminescence, 48 h; series mostly up to 57.5 µM
Method in brief: (§1)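 Luminescence from the ATPlite ATP-monitoring reagent indicates viable cell number; lower signal means cytotoxicity. Cells received compound 16 h after seeding and were exposed for 48 h across five concentrations.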

[2] = test system: CAOV3; settings: Gynecologic cancer cell panel viability, ATPlite luminescence, 48 h; series mostly up to 57.5 µM
Method in brief: as §1

[3] = test system: CASKI; settings: Gynecologic cancer cell panel viability, ATPlite luminescence, 48 h; series mostly up to 57.5 µM
Method in brief: as §1

[4] = test system: Es-2; settings: Gynecologic cancer cell panel viability, ATPlite luminescence, 48 h; series mostly up to 57.5 µM
Method in brief: as §1

[5] = test system: HeLa; settings: Gynecologic cancer cell panel viability, ATPlite luminescence, 48 h; series mostly up to 57.5 µM
Method in brief: as §1

[6] = test system: Hek293T; settings: Gynecologic cancer cell panel viability, ATPlite luminescence, 48 h, control line for the selectivity index; series mostly up to 57.5 µM
Method in brief: as §1

[7] = test system: JEG-3; settings: Gynecologic cancer cell panel viability, ATPlite luminescence, 48 h; series mostly up to 57.5 µM
Method in brief: as §1

[8] = test system: OV90; settings: Gynecologic cancer cell panel viability, ATPlite luminescence, 48 h; series mostly up to 57.5 µM
Method in brief: as §1

[9] = test system: PA-1; settings: Gynecologic cancer cell panel viability, ATPlite luminescence, 48 h; series mostly up to 57.5 µM
Method in brief: as §1

[10] = test system: SKOV3; settings: Gynecologic cancer cell panel viability, ATPlite luminescence, 48 h; series mostly up to 57.5 µM
Method in brief: as §1

[11] = test system: Tov-21-G; settings: Gynecologic cancer cell panel viability, ATPlite luminescence, 48 h; series mostly up to 57.5 µM
Method in brief: as §1

[12] = test system: Tov112D; settings: Gynecologic cancer cell panel viability, ATPlite luminescence, 48 h; series mostly up to 57.5 µM
Method in brief: as §1
% is set by controls: 0 for no effect and ±100 for the full control effect.

CC(=O)N[C@@H](CCCCN)C(=O)N(C)[C@@H](CC(C)C)C(=O)N[C@H](C(=O)N(C)[C@@H](Cc1ccccc1)C(=O)N[C@H](Cc1ccccc1)C(N)=O)C(C)C
inactive: activity change, negative = cytotoxicity [1] 18.7% [at 6.55 µM] | activity change, negative = cytotoxicity [2] 6.22% [at 6.55 µM] | activity change, negative = cytotoxicity [3] 2.04% [at 6.55 µM] | activity change, negative = cytotoxicity [4] -0.643% [at 6.55 µM] | activity change, negative = cytotoxicity [5] 16.5% [at 6.55 µM] | activity change, negative = cytotoxicity [6] 8.12% [at 6.55 µM] | activity change, negative = cytotoxicity [7] -0.179% [at 6.55 µM] | activity change, negative = cytotoxicity [8] -1.74% [at 6.55 µM] | activity change, negative = cytotoxicity [9] 7.96% [at 6.55 µM] | activity change, negative = cytotoxicity [10] 0% [at 6.55 µM] | activity change, negative = cytotoxicity [11] 3.25% [at 6.55 µM] | activity change, negative = cytotoxicity [12] 6.63% [at 6.55 µM]

COC(=O)CC(C)(O)CC(=O)OCc1ccc(O[C@@H]2O[C@H](CO)[C@@H](O)[C@H](O)[C@H]2O)cc1 (stereo partly specified)
inactive: Potency [1] | Potency [2] | Potency [3] | Potency [4] | Potency [5] | Potency [6] | Potency [7] | Potency [8] | Potency [9] | Potency [10] | Potency [11] | Potency [12]

O=C(/C=C\c1ccc(O)cc1)N[C@@H](Cc1ccc(O)cc1)C(=O)O
inactive: Potency [1] | Potency [2] | Potency [3] | Potency [4] | Potency [5] | Potency [6] | Potency [7] | Potency [8] | Potency [9] | Potency [10] | Potency [11] | Potency [12]

O=C(OC[C@@]1(O)CO[C@@H](O[C@H]2[C@H](Oc3ccc(O)cc3)O[C@H](CO)[C@@H](O)[C@@H]2O)[C@@H]1O)c1ccc(O)cc1
inactive: Potency [1] | Potency [2] | Potency [3] | Potency [4] | Potency [5] | Potency [6] | Potency [7] | Potency [8] | Potency [9] | Potency [10] | Potency [11] | Potency [12]

C=C1CC[C@H]2[C@@](C)(CCC(O)[C@@]2(C)CO)[C@@H]1CCC1=CCOC1=O (stereo partly specified)
inactive: Potency [1] | Potency [2] | Potency [3] | Potency [4] | Potency [5] | Potency [6] | Potency [7] | Potency [8] | Potency [9] | Potency [10] | Potency [11] | Potency [12]

CC1=CC(=O)C2C(C)(C)CCC[C@]2(C)[C@H]1CO (stereo partly specified)
inactive: Potency [1] | Potency [2] | Potency [3] | Potency [4] | Potency [5] | Potency [6] | Potency [7] | Potency [8] | Potency [9] | Potency [10] | Potency [11] | Potency [12]

O=C(CC(c1ccccc1)c1ccccc1)N1CCN(C(c2ccccc2)c2ccccc2)CC1
inactive: Potency [1] | Potency [2] | Potency [3] | Potency [4] | Potency [5] | Potency [6] | Potency [7] | Potency [8] | Potency [9] | Potency [10] | Potency [11] | Potency [12]

CO[C@H]1/C=C\O[C@@]2(C)Oc3c(C)c(O)c4c(O)c(c5c(nc6cc(C)ccn65)c4c3C2=O)NC(=O)/C(C)=C\C=C/[C@H](C)[C@H](O)[C@@H](C)[C@@H](O)[C@@H](C)[C@H](OC(C)=O)[C@@H]1C
inactive: Potency [1] | Potency [2] | Potency [3] | Potency [4] | Potency [5] | Potency [6] | Potency [7] | Potency [8] | Potency [9] | Potency [10] | Potency [11] | Potency [12]

C=C(C)C1Cc2cc(C(=O)OC3OC(CO)C(O)C(O)C3O)ccc2O1 (stereo unspecified)
inactive: Potency [1] | Potency [2] | Potency [3] | Potency [4] | Potency [5] | Potency [6] | Potency [7] | Potency [8] | Potency [9] | Potency [10] | Potency [11] | Potency [12]

COC1/C=C/C(C)(O)C(SCC(N)C(=O)O)CC(=O)OC(C)C(C)CC/C=C/1C (stereo unspecified)
inactive: Potency [1] | Potency [2] | Potency [3] | Potency [4] | Potency [5] | Potency [6] | Potency [7] | Potency [8] | Potency [9] | Potency [10] | Potency [11] | Potency [12]

C[C@H](NC(c1cccc2[nH]c(=O)c(=O)[nH]c12)P(=O)(O)O)c1ccc(Br)cc1 (stereo partly specified)
inactive: Potency [1] | Potency [2] | Potency [3] | Potency [4] | Potency [5] | Potency [6] | Potency [7] | Potency [8] | Potency [9] | Potency [10] | Potency [11] | Potency [12]

Cc1ccccc1NC(=O)Nc1ccc(CC(=O)N(C)[C@@H](CC(C)C)C(=O)NCC[C@H](NC(=O)[C@@H]2CCCN2S(=O)(=O)c2cc(Cl)cc(Cl)c2)C(=O)O)cc1
inactive: Potency [1] | Potency [2] | Potency [3] | Potency [4] | Potency [5] | Potency [6] | Potency [7] | Potency [8] | Potency [9] | Potency [10] | Potency [11] | Potency [12]

CC[C@H]1OC(=O)[C@H](C)[C@@H](O[C@H]2C[C@@](C)(OC)[C@@H](O)[C@H](C)O2)[C@H](C)[C@@H](O[C@@H]2O[C@H](C)C[C@H](N(C)C)[C@H]2O)[C@](C)(O)C[C@@H](C)C(=O)[C@H](C)[C@H]2OC(=O)O[C@@]21C
inactive: Potency [1] | Potency [2] | Potency [3] | Potency [4] | Potency [5] | Potency [6] | Potency [7] | Potency [8] | Potency [9] | Potency [10] | Potency [11] | Potency [12]
